# Source: PubChem BioAssay
# G9a inh: G9a (human) methyltransferase inhibition; Potency, µM (series often up to 102 µM), for inactives: at the highest dose activity, negative = inhibition, usual class: inhibitors; G9a H3K9 monomethylation, AlphaScreen, 2 h; AID 504332; hit rate 8.8% among 350,000; Q96KQ7; further: on the % scale 0 is the no-effect control and ±100 the full control effect; nearly all actives have a fitted effect of over 75% in size
# Target sequence (Q96KQ7 913-1193 limits assumed): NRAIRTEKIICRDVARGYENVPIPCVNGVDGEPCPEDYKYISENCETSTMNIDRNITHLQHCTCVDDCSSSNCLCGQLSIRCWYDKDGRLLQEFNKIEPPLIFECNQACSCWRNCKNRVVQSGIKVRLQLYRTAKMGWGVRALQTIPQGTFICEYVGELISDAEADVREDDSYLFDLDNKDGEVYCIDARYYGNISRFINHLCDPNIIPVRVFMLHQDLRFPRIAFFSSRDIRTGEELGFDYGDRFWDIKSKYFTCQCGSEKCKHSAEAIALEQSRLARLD
#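 G9a (20 nM) was preincubated 15 min with compound, then reacted 2 h at room temperature with 500 nM biotin-H3K9 peptide and 20 µM SAM. Monomethyl-H3K9 detected by AlphaScreen using anti-H3K9me1 antibody.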
# BAZ2B inh: BAZ2B (human) inhibition; Q9UIF8; AlphaScreen BAZ2B-H3K14Ac peptide displacement; Potency, µM (doses to about 114 µM), for inactives: at the top dose activity change, negative = inhibition, hits mostly inhibitors; hit rate 4.4% among 360,000; further: on the % scale 0 is the no-effect control and ±100 the full control effect; nearly all actives have a fitted effect of over 60% in size
#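 AlphaScreen displacement: compounds (up to 110uM) incubated 30 min at room temperature with a preformed 50 nM BAZ2B/50 nM biotinylated H3K14Ac peptide complex in PBS pH 7.4 with Tween-20. Donor and acceptor beads at 10 ug/mL final added, 20 min light-protected before reading.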
# Sfp inh: Sfp phosphopantetheinyl transferase inhibition; hit rate 3.5% among 310,000; Biochemical Sfp PPTase activity, qHTS; Potency, µM, for inactives: largest response in the series, negative = inhibition, hits mostly inhibitors;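 further: the enzyme is Sfp with the accession as filed and its product quenches rhodamine fluorescence; 0% = enzyme reaction without inhibitor and -100% = no enzyme wells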
#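 Buffer: 50 mM Hepes-Na pH 7.6, 10 mM MgCl2, 0.01% Nonidet P-40, 0.01% BSA. Enzyme 15 nM, pre-exposed to compound 15 min; substrates then added and fluorescence change tracked over 30 min.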
# HP1b binding inh: blocks HP1-beta chromodomain binding to methylated histone tails | hit rate 0.56% among 390,000 | AlphaScreen HP1-beta / biotin-H3K9me3 peptide binding | Potency, µM (series often up to 114 µM), for the others: at the highest dose activity change, negative = inhibition, most hits filed as inhibitors | P83916; further: nearly all actives have a fitted effect of over 70% in size
# Target sequence (P83916 whole entry, looked up): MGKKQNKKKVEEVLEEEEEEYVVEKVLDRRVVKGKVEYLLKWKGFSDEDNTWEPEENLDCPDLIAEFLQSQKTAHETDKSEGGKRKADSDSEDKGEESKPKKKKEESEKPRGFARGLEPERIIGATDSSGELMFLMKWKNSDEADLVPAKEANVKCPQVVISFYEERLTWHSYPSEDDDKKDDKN
#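 HP1-beta protein (50 nM final) preincubated 30 min at room temperature with biotinylated H3(1-18)K9me3 peptide (50 nM) in PBS pH 7.4, 0.01% Tween-20, then compound added for 30 min. AlphaScreen streptavidin donor/nickel chelate acceptor beads (10 ug/mL final), 30 min dark, luminescence read.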
# PLK1 PBD block: blocks phosphopeptide binding to human PLK1 polo-box domain. P53350. Plk1 PBD binding of FITC phosphopeptide, fluorescence polarization. Potency, µM, for the others: max response, negative = inhibition, actives largely listed as inhibitors. hit rate 2.8% among 360,000; further: series mostly up to about 57 µM; on the % scale 0 is the no-effect control and ±100 the full control effect; nearly all actives have a fitted effect of over 65% in size
# JMJD2A Tudor: blocks the human JMJD2A Tudor domain; O75164; AlphaScreen JMJD2A-Tudor / H3K4me3 peptide binding; Potency, µM (doses to about 114 µM), for inactives: at the highest dose activity change, negative = inhibition, hits mostly inhibitors; hit rate 4.4% among 390,000; further: on the % scale 0 is the no-effect control and ±100 the full control effect; nearly all actives have a fitted effect of over 50% in size
# The depositor's hits bear a star; ? = inconclusive; / = no result given; [ ] = remark or other dose. Compounds with a hit are over-represented: about 12% of the library has one in this group of screens. The call rests on the fitted dose curve; in most records, active means well fitted curve in the direction sought with a large enough effect; inconclusive means small, poorly fitted or top-dose-only effect, or another doubt; inactive means no such curve, though single readings can be large; an effect the other way counts as inactive or inconclusive. Potency means the concentration at half of the fitted maximal effect.
SMILES,G9a inh,BAZ2B inh,Sfp inh,HP1b binding inh,PLK1 PBD block,JMJD2A Tudor
CCCCN(Cc1cc2cc(C)ccc2[nH]c1=O)C(=O)c1cccc(Cl)c1,2%[59 µM],-2%,/,34%,/,-7%
CCCN(C(=O)COC(=O)c1cc(CC)c(C)s1)c1c(N)n(Cc2ccccc2)c(=O)[nH]c1=O,50µM*,?,/,-3%,-9%,-32%
CN(C)c1oc(-c2ccc(Cl)cc2)nc1S(=O)(=O)c1ccccc1,-18%[59 µM],?,-17%,?,-20%,79µM*
CC1CCN(CC(=O)Nc2ccc(C(=O)N3CCCCC3)cc2)CC1,28µM*,50µM*,-13%,?,3%,1µM*
O=C1c2ccccc2C(=O)N1CCCCc1cn(C[C@H]2CC[C@H](Cn3cc(CCCCN4C(=O)c5ccccc5C4=O)nn3)O2)nn1,/,/,/,30%,-11%,-20%
CNC(=S)N(CCc1c(C)[nH]c2ccc(C)cc12)Cc1cccs1,45µM*,/,14%,-4%,9%,?
O=C1/C(=C/c2cccnc2)SC(=S)N1CCc1ccccc1,/,10µM*,-1%,12%,1%,-28%
COc1ccc([N+](=O)[O-])cc1NC(=O)CC(c1ccccc1)c1ccccc1,4%[59 µM],6%,3%,25%,-11%,-11%
CCCS(=O)(=O)c1nc(S(=O)(=O)c2ccc(C)cc2)c(NCc2ccccc2)s1,0%[59 µM],-2%,/,29%,/,-18%
CCCn1c2ccccc2c2cn[nH]c(=O)c21,4%,-2%,7%,-5%,-5%,-11%
C#CCOCCOCCOCCNc1nc(N2CCN(C(=O)CCCCCCCCCCNC(=O)[C@H]([C@@H](C)CC)n3cc(CCCCCN)nn3)CC2)nc(N2CCN(C(=O)CCCCCCCCCCNC(=O)[C@@H]([C@H](C)CC)n3cc(CCCCCN)nn3)CC2)n1,-1%[2.33 µM],50µM*,/,/,/,/
CC(=O)N1CCN(c2ccc(NS(=O)(=O)c3ccc4c(c3)CC(=O)N4)cc2)CC1,/,/,/,/,/,126µM*
Cc1ccc(N2CC(NC(=O)N3CCN(C(=O)c4ccco4)CC3)CC2=O)cc1 (stereo not given),14%[0.501 µM],15%,/,17%,-9%,-5%
O=C(c1nn2c(C(F)(F)F)cc(-c3ccc(F)cc3)nc2c1Cl)N1CCOCC1,42%[59 µM],/,-3%,-14%,27µM*,-20%[11.4 µM]
Cc1ccc2c(c1)nnn2C1CCN(S(=O)(=O)c2ccc(C(=O)O)cc2)CC1,/,-6%,-4%,20%,-6%,-3%
CN1C(=O)C(=O)/C(=C(/O)c2ccc(Br)cc2)C1c1ccc(F)cc1 (stereo not given),71µM*,-8%,20%,37%,2%,-4%
O=C(c1cn(CCOc2ccccc2F)c2ccccc12)C1CCCCC1,45%[59 µM],9%,/,54%,/,-10%
COc1ccc2ccccc2c1CNC(C)CCc1ccccc1 (stereo not given),/,-15%,-17%,-1%,-10%,79µM*
CCN1CCN(C(=O)c2ccc3c(c2)c(C)c(C)n3Cc2ccccc2)CC1,35µM*,?,3%,?,-2%,?
COc1ccccc1NC(=O)C1C2C=CC(O2)C1C(=O)O (stereo not given),50µM*,?,-28%,/,/,/
O=C(Nc1nccs1)c1ccc(-c2ccc([N+](=O)[O-])cc2)o1,/,?,25µM*,46%,-5%,-33%
COC(=O)/C=C1/S/C(=N/NC(=O)c2ccccc2C)NC1=O,2µM*,56µM*,-5%,38%,1%,?
O=C1C=C(Nc2ccc(Cl)cc2Cl)CC(c2ccco2)C1 (stereo not given),50µM*,-13%,-25%,15%,-7%,-7%
N#C/C(=C\c1ccc(N2CCOCC2)o1)C(=O)NC1CCCCC1,/,-39%,45µM*,33%,81%,-8%
COc1cc(C(=O)NCC(=O)OCC(=O)c2cccc3ccccc23)cc(OC)c1OC,71µM*,-24%,17%,7%,-16%,-4%
CCc1ccc(CNC(=O)c2ccc(CS(=O)(=O)Cc3ccccc3C)o2)cc1,3%[59 µM],5%,/,18%,/,-27%
CC1(OC(=O)C2CCCC2)C(=O)C=C2C=C(C3CC3)OC=C2C1=O (stereo not given),/,/,-9%,/,/,/
COc1ccccc1CCNC(=O)Cc1ccc(NC(=O)N2CCSc3ncccc32)cc1,?,-16%,/,-10%,/,-18%
O=c1c(N=Nc2ccccc2)c[nH]n1-c1ccccc1,/,/,/,/,3%,/
